ID4 SMM: binders of human ID4 protein, primary screen, biochemical, small molecule microarray, single point | DNA-binding protein inhibitor ID-4 (Homo sapiens), P47928 | Flag-ID4 binding, fluorescence F/B | calls only | actives 1.2% (n = 31,000) | AID 624137, 2012; call rule not given here;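 also: a binder raises fluorescence above local background on the spot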
Target sequence (P47928 whole entry, looked up): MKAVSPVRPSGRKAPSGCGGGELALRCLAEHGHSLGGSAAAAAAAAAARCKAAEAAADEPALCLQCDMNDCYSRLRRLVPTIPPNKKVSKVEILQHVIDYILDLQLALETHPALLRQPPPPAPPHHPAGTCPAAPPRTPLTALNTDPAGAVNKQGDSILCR
STK33 kin inh: STK33 kinase inhibitors, primary screen, biochemical, luminescence, ADP-Glo, MBP substrate | Serine/threonine-protein kinase 33 (Homo sapiens), Q9BYT3 | inhibition, % at 12.5 µM | actives 0.44% (n = 27,000); in the data active = inhibition above about 20%
Of the large screens only hits and unclear results are named; the others gave an inactive call. This is one part of a sample in which hits are shown more often than they occur.

Cc1c(C(=O)OC(C)C)sc2ncn(CC(=O)Nc3ccccc3C(F)(F)F)c(=O)c12	none
O=C(O)c1ccc(NS(=O)(=O)c2cccc(C(=O)Nc3ccccc3)c2)cc1	none
O=C1O[C@@H](c2ccccc2)[C@@H](c2ccccc2)N2[C@@H](c3ccc(OCCO)cc3)[C@]3(C(=O)Nc4ccc(C#CC5=CCCCC5)cc43)[C@@H](C(=O)N3CCN(c4ncccn4)CC3)[C@H]12	none
COCc1nc2ccccc2n1CCOc1ccc(Cl)cc1	none
COc1ccc(CN2C(=O)c3cccc4cccc(c34)C2=O)cc1S(=O)(=O)N1CCCCC1	none (no result: ID4 SMM)
Cc1ccc(C2=NC3(CCN(C(=O)OC(C)(C)C)CC3)NC2=S)cc1	none (no result: STK33 kin inh)
CCc1nc(SCC(=O)Nc2c(C)cc(C)cc2[N+](=O)[O-])n[nH]1	none
CSc1cccc(NC(=O)CSc2nnc(-c3ccco3)n2C)c1	none
COc1ccc([C@H]2C[C@H]3C(Br)=CC2C(=O)[C@]32CO2)cc1	none (no result: STK33 kin inh)
Cc1ccc2oc(-c3cccc(NC(=O)COc4ccccc4C)c3C)nc2c1	none
COc1cccc(C(=O)COc2ccc(NC(=O)c3ccccc3C)cc2)c1	none
CCn1c(SCC(=O)Nc2ccc(C(N)=O)cc2)nnc1-c1ccc(F)cc1	ID4 SMM active
O=C(CC1(O)C(=O)N(Cc2ccccc2)c2ccc(Br)cc21)c1ccccc1[N+](=O)[O-] (centres undefined)	none
N#C/C(=C(\O)COc1ccccc1)c1nc2ccccc2[nH]1	none (no result: STK33 kin inh)
C=CCNC(=O)[C@@H]1[C@H]2C(=O)O[C@H](c3ccccc3)[C@H](c3ccccc3)N2[C@H](c2ccc(OCCO)cc2)[C@@]12C(=O)Nc1ccc(C#CCNC(N)=O)cc12	STK33 kin inh 20.3
C=C1CC[C@H]2C(=C)CC[C@@]3(O)C(=C)C(=O)O[C@@H]3[C@@H]12	none (no result: ID4 SMM)
O=C1O[C@H](c2ccccc2)[C@H](c2ccccc2)N2[C@H]1[C@@H](C(=O)N1CCCCCCC1)[C@]1(C(=O)Nc3ccc(C#CCCO)cc31)[C@H]2c1ccccc1OCCO	STK33 kin inh 22.0
Cc1ccccc1C(=O)Nc1ccc(OCC(=O)O)cc1	ID4 SMM active
COCC1=C2[C@@H](c3ccccc3)OB(O)C[C@@H]2n2c(=O)n(-c3ccccc3)c(=O)n2C1	none (no result: STK33 kin inh)
CCc1ccc(-n2nc3ccc(NC(=O)COc4ccccc4[N+](=O)[O-])cc3n2)cc1	none
Cc1ccc(N(CC(=O)Nc2cc(Cl)ccc2C)S(C)(=O)=O)c(C)c1	none
Cc1nc(C(N)=NC(=O)c2ccc(OC(F)(F)F)cc2)cs1	none (no result: ID4 SMM)
CCCC[C@H]1OB(O)C[C@H]2C1=C(COc1ccccc1)Cn1c(=O)n(-c3ccccc3)c(=O)n12	ID4 SMM active (no result: STK33 kin inh)
COC(=O)c1ccc(NC(=O)CSc2nnc(-c3ccc(NC(C)=O)cc3)n2C)cc1	ID4 SMM active
O=C1O[C@H](c2ccccc2)[C@H](c2ccccc2)N2[C@H]1[C@@H](C(=O)N1CCCCCCC1)[C@]1(C(=O)Nc3ccc(C#CC4=CCCCC4)cc31)[C@H]2c1ccc(OCCO)cc1	STK33 kin inh 22.2 (no result: ID4 SMM)
CO[C@H]1O[C@H](CO)[C@@H](OC(=O)Nc2ccccc2)[C@H](OC(=O)Nc2ccccc2)[C@@H]1OC(=O)Nc1ccccc1	none (no result: STK33 kin inh)
Cc1cc(S(=O)(=O)NCC(=O)O)ccc1F	none
O=C(CSc1nc2ccccc2c(=O)n1-c1cccc(Cl)c1)Nc1cccc(Cl)c1	none
O=C1O[C@H](c2ccccc2)[C@H](c2ccccc2)N2[C@H]1[C@@H](C(=O)N1CCN(c3ncccn3)CC1)[C@]1(C(=O)Nc3ccc(C#CC4(O)CCCCCC4)cc31)[C@H]2c1ccccc1OCCO	none (no result: ID4 SMM)
CC(C)(C)c1ccc(S(=O)(=O)NCCC(=O)O)cc1	none
O=C(c1cc2cc(Br)ccc2oc1=O)N1CCN(CCN2C(=O)c3cccc4cccc(c34)C2=O)CC1	none
C[C@@H]1CN([C@H](C)CO)C(=O)c2cc(NS(=O)(=O)c3cn(C)cn3)ccc2O[C@H]1CN(C)Cc1ccccc1	none (no result: STK33 kin inh)
Cc1ccc(S(=O)(=O)NCCCO)cc1C(=O)O	ID4 SMM active
Cc1ccc2cc(S(=O)(=O)NCCC(=O)O)ccc2c1	ID4 SMM active
C=CCNC(=O)[C@@H]1[C@H]2C(=O)O[C@H](c3ccccc3)[C@H](c3ccccc3)N2[C@H](c2ccc(OCCO)cc2)[C@@]12C(=O)Nc1ccc(C#Cc3ccc(OC)cc3)cc12	none
Cn1c(SCC(=O)c2ccc([N+](=O)[O-])cc2)nnc1-c1cccnc1	none
COc1cc(/C=C2\Oc3cc(O)cc(O)c3C2=O)cc(OC)c1O	STK33 kin inh 88.5 (no result: ID4 SMM)
Cc1[nH]c(=S)[nH]c(=O)c1Cc1ccc(C(=O)O)o1	ID4 SMM active
Cc1ccc(NS(=O)(=O)c2cccc(C(=O)Nc3ccccc3C(=O)O)c2)cc1	ID4 SMM active
O=c1c(O)c(-c2ccccc2)oc2cc(O)cc(O)c12	none (no result: ID4 SMM)
CCn1c(SCC(=O)Nc2ccc(C(=O)O)cc2)nnc1-c1ccc(C)cc1	none
C[C@H](CO)N1C[C@H](C)[C@@H](CN(C)C(=O)Nc2cccc3ccccc23)Oc2ccc(NC(=O)CCCN(C)C)cc2C1=O	ID4 SMM active (no result: STK33 kin inh)
O=C1O[C@H](c2ccccc2)[C@H](c2ccccc2)N2[C@H]1[C@@H](C(=O)N1CCCCCCC1)[C@]1(C(=O)Nc3ccc(C#CC4(O)CCCCCC4)cc31)[C@H]2c1ccccc1OCCO	STK33 kin inh 20.8
COc1ccc(C#Cc2ccc3c(c2)[C@]2(C(=O)N3)[C@H](C(=O)N3CCN(c4ncccn4)CC3)[C@H]3C(=O)O[C@H](c4ccccc4)[C@H](c4ccccc4)N3[C@@H]2c2ccccc2OCCO)cc1	none (no result: ID4 SMM)
C[C@@H]1CN([C@@H](C)CO)C(=O)c2cc(NC(=O)CCCN(C)C)ccc2O[C@@H]1CN(C)Cc1ccc(C(=O)O)cc1	ID4 SMM active (no result: STK33 kin inh)
CC(CC(O)C1OC1(C)C)[C@@H]1CCC2(C)C3=CCC4C(C)(C)C(=O)CCC4(C)C3CC[C@@]12C (some centres undefined)	none (no result: ID4 SMM)
CC(=O)Nc1ccc(NC(=O)CSc2nnc(-c3ccc(N)cc3)n2C)cc1	none
O=c1c(O)c(-c2cc(O)c(O)c(O)c2)oc2cc(O)cc(O)c12	STK33 kin inh 36.5
COc1ccc([C@@H]2CC(=O)c3c(O)cc(O)cc3O2)cc1O	none (no result: ID4 SMM)
COc1ccc(C#Cc2ccc3c(c2)[C@]2(C(=O)N3)[C@H](C(=O)N3CCCCCCC3)[C@H]3C(=O)O[C@H](c4ccccc4)[C@H](c4ccccc4)N3[C@@H]2c2ccccc2OCCO)cc1	STK33 kin inh 29.8 (no result: ID4 SMM)
C[C@@H]1CN([C@@H](C)CO)C(=O)c2cc(NC(=O)CCCN(C)C)ccc2O[C@@H]1CN(C)C(=O)Nc1cccc2ccccc12	none (no result: STK33 kin inh)
O=C1O[C@@H](c2ccccc2)[C@@H](c2ccccc2)N2[C@@H](c3ccccc3OCCO)[C@]3(C(=O)Nc4ccc(C#CCCO)cc43)[C@@H](C(=O)N3CCN(c4ncccn4)CC3)[C@H]12	none
O=C(Nc1ccc(Cl)cc1C(=O)NCCO)c1ccc(Cl)cc1Cl	none
COc1cc2c(cc1OC)CN(C(=O)[C@@H]1[C@H]3C(=O)O[C@H](c4ccccc4)[C@H](c4ccccc4)N3[C@H](c3ccc(O)cc3)[C@@]13C(=O)Nc1ccc(C#CC4=CCCCC4)cc13)CC2	none (no result: ID4 SMM)
COC(=O)c1c(NC(=S)Nc2cc3oc4ccccc4c3cc2OC)sc2c1CCCC2	none
O=[N+]([O-])c1nn(-c2ccc(Cl)cc2)n(O)c1=NCC1CCCO1 (centres undefined)	none
NC(=O)CN1CCN(CCN2C(=O)c3cccc4cccc(c34)C2=O)CC1	ID4 SMM active

High-throughput results from PubChem.
